Source: PubChem
FECH inh: human FECH heme synthesis enzyme inhibition; calls only at 10 µM (by protocol); 20,000 compounds, 3.3% hits; purified FECH, Ni-mesoporphyrin absorbance 550 nm; AID 1671448; P22830;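 active = enzyme reaction rate more than 3 SD below the solvent-only control wells on the same plate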;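 also: lower slope than DMSO wells means FECH inhibition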
Target sequence (P22830 whole entry, looked up): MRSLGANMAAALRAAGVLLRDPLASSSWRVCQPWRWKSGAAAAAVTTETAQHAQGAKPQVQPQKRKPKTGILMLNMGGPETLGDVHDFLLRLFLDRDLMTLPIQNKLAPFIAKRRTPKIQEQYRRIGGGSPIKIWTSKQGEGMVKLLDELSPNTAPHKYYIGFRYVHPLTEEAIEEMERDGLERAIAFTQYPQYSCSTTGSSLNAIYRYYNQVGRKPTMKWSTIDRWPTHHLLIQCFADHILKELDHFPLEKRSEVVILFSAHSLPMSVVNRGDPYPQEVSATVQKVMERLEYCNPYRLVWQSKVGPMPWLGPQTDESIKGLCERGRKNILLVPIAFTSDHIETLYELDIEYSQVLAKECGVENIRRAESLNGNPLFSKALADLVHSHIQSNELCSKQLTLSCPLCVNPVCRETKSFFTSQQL
Calls only; i = inactive; + = active, no number. This excerpt belongs to a sample that is enriched for hits.

SMILES	FECH inh
COCCCNS(=O)(=O)c1cc(-c2ccc(=O)[nH]n2)ccc1Cl	i
Cc1cccc(NC(=O)CN2CCCN(Cc3ccccc3)S2(=O)=O)c1	i
COc1cccc(-c2cc(N3CCN(S(=O)(=O)c4ccccc4)CC3)ncn2)c1	+
CN(Cc1n[nH]c2c1CCCC2)c1nccc(N2CCCC(O)C2)n1 (stereo not given)	i
Cc1ccccc1CN1CCN(Cc2ccccc2C)S1(=O)=O	+
Cc1ccc(CN2CCCN(Cc3ccc(F)cc3Cl)S2(=O)=O)cc1	i
CCN(CC)c1ncc(NS(=O)(=O)c2ccc(C)cc2)cc1C(=O)O	i
Cc1cccc(N(Cc2nc3nc(C)cc(C)n3n2)C(=O)c2ccccc2)c1	i
CCn1c(CNS(=O)(=O)c2ccc3c(c2)CCCC3)nc2cccnc21	i
C/C(=C\c1ccccc1)C1CC(=O)Nc2cc(O)c(C)cc21 (stereo not given)	i
Cc1ccc(NC(=O)CN2CCN(Cc3ccccc3)S2(=O)=O)cc1	i
CCc1ccc(C2=C(C)C(=O)N(CC(=O)Nc3ccc(C)c(F)c3)S2(=O)=O)cc1	i
COCCn1c(CCCC(=O)NCc2ccc3c(c2)OCO3)nc2cccnc21	i
Cc1ccc(C(=O)Nc2cc(C)nn2-c2ncnc3c2cnn3-c2cccc(Cl)c2)cc1	i
Cc1ccc(C(=O)Nc2cc(C)nn2-c2ncnc3c2cnn3-c2cccc(C)c2C)cc1	+
Cc1cc(C)n2nc(CN(c3ccc(F)cc3)S(=O)(=O)c3ccc(Cl)cc3)nc2n1	i
O=C(CN1c2ccc(F)cc2-c2ccccc2S1(=O)=O)Nc1ccccc1Oc1ccccc1	+
Cc1cccc(CN2CCN(CC(=O)Nc3ccc(C)c(C)c3)S2(=O)=O)c1	+
CCN1C(SCC(=O)Nc2ccc(Cl)cc2F)=NS(=O)(=O)c2ccccc21	+
Cc1cc(C)n2nc(CN(C(=O)c3ccccc3C)c3cccc(Cl)c3)nc2n1	i
O=C1CN(Cc2ccc(F)cc2)S(=O)(=O)c2ccccc2N1Cc1ccc(Cl)cc1	i
Cc1cc2c(cc1S(=O)(=O)N1CCCC1C(=O)NCc1ccccc1Cl)OCC(=O)N2 (stereo not given)	i
COc1cccc(N2CCN(S(=O)(=O)c3cc(C(=O)N4CCCCC4)cs3)CC2)c1	i
CC(=O)Nc1ccc(C)cc1S(=O)(=O)NCCn1c(-c2ccccc2)nc2cccnc21	i
COc1cccc(S(=O)(=O)NCc2nc3cccnc3n2Cc2ccc(F)cc2)c1	i
SMILES	FECH inh
Cc1cc(C)n2nc(CN(c3ccc(Cl)cc3)S(=O)(=O)c3ccccc3)nc2n1	+
CCOCCCNc1nc(Nc2cccc(C)c2)c2cnn(-c3ccccc3)c2n1	i
COC(=O)CN1CCN(CC(=O)Nc2cc(C)ccc2F)C(C)C1=O (stereo not given)	i
Cc1cccc(CN2CCN(CC(=O)Nc3c(C)cccc3C)S2(=O)=O)c1	i
Cc1ccc(CN2CCN(CC(=O)Nc3ccc(C)c(C)c3)S2(=O)=O)cc1	i
COc1cc2c(cc1OC)-c1cc(NC(C)C)nc(=O)n1CC2	i
CCc1cccc(C)c1NC(=O)CSC1=NS(=O)(=O)c2ccccc2N1CC	+
COCCNC(=O)C1(C)Cn2c(cc3ccsc32)C(=O)N1Cc1ccc(Cl)cc1 (stereo not given)	i
C[C@]12CC3CC(C(=O)NCCCc4ccncc4)(C1)C[C@@](C)(C3)C2	i
Cc1cc(N(C)C)nc(N2CCN(S(=O)(=O)c3ccc(Cl)cc3)CC2)n1	i
CCOC(=O)c1cc2ccsc2n1CC(=O)Nc1ccccc1C	i
Cc1ccc(NC(=O)C2=CCN(Cc3cccc(C)c3)CC2)cc1	i
CN1CCC(O)(Cn2cnc3ccc(F)cc3c2=O)CC1	i
O=C(CCN1CCCCO1)N(Cc1ccccc1)Cc1nccs1	i
CN1CCN(c2nc(Nc3ccc(Cl)cc3)c3cnn(-c4ccccc4)c3n2)CC1	+
Cc1[nH]cnc1CN1CCOC(CCNC(=O)c2ccsc2)C1 (stereo not given)	i
CC(C)Cc1cc(C(=O)NC2CC(=O)Nc3ccccc32)n(C)n1 (stereo not given)	i
Cc1ccc(Nc2nc(N3CCN(C)CC3)nc3c2cnn3-c2ccccc2)cc1	i
COc1cccc(NC(=O)CN2CCN(Cc3ccc(F)cc3)S2(=O)=O)c1	i
Cc1cc(-c2cc(NCc3cccnc3)nc3[nH]ccc23)c(=O)[nH]c1C	i
CC(C)n1cnc2nc(CSc3ccccc3NC(=O)COc3ccc(F)cc3)cc(=O)n21	i
COc1ccc(CN2CCCN(CC(=O)Nc3ccc(OC)cc3)S2(=O)=O)cc1	i
CCOc1ccc(S(=O)(=O)NCCn2c(-c3ccc(C)cc3)nc3cccnc32)cc1	+
CCOc1ccc(CC(=O)Nc2cc(C)nn2-c2ncnc3c2cnn3-c2cccc(Cl)c2)cc1	i
CCO[C@H]1COC[C@@H]1NC(=O)c1c(C)nc2sccn12	i
O=c1c2c(nc3nc(CNc4ccc(F)cc4)[nH]n13)CCC2	+
